A selection: hits, their analogues and other compounds. The true share with any hit is near 3.9%.
ATXN2 expr inh: inhibitors of ATXN2 expression | HEK-293 ATXN2-luciferase reporter, luminescence, 24 h | AID 1745845 | hit rate 0.72% among 360,000 | Potency, µM (series often up to 57 µM), inactives show at the top dose activity change, negative = inhibition, most hits filed as inhibitors; note: % is set by controls: 0 for no effect and ±100 for the full control effect; nearly all actives have a fitted effect of over 55% in size
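qHTS (up to 57 uM final) was run with 24 h compound exposure of reporter cells at 37 °C. Each well was multiplexed: SteadyGlo luminescence measured ATXN2-luciferase expression after a fluorogenic Gly-Phe-AFC viability readout (25 uM final).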
TGFb SMAD3 inh: TGF-b pathway inhibition | HepG2 CAGA-GFP TGF-b/SMAD3 reporter, GFP fluorescence, 18 h; TGF-beta stimulated, 500 pg/mL final | AID 588855 | Potency, µM (series often up to 46.1 µM), for the others: at the highest dose activity, negative = inhibition, hits mostly inhibitors | hit rate 1.2% among 410,000; note: % is set by controls: 0 for no effect and ±100 for the full control effect; nearly all actives have a fitted effect of over 65% in size
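Read-out: total well GFP (ex488/em500-530) summed from mean per-cell fluorescence. Cells: HEPG2 CAGA-GFP, 1% FBS DMEM, 18 h at 37 degrees C with 500 pg/mL final TGF-beta. Unstimulated wells served as the full-inhibition control; stimulated DMSO wells = 0%.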
HT1080 IDH1KD tx: HT-1080 IDH1 knockdown cell toxicity (counter line) | HT-1080 IDH1 knockdown viability, ATP luminescence, 48 h | hit rate 2% among 360,000 | AID 686971 | Potency, µM (series often up to 46.1 µM), without a hit: at the top dose activity, negative = toxicity, most hits filed as cytotoxic;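 note: 0% = DMSO wells and -100% = cell-free medium wells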
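Assay cells: HT-1080 with IDH1 knockdown, 750 per well, RPMI/5% FBS. Exposure: 48 h at 37 °C following 2 h pre-incubation. Read: CellTiter-Glo luminescence; fitted concentration-response, curve class assigned.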
S2 tox: viability counter-screen for ATXN expression inhibitors. S2 cells (HEK-293 line with an ATXN2-luciferase reporter) viability, CellTiter-Fluor protease fluorescence, 24 h. Potency, µM (series often up to 56.7 µM), actives largely listed as cytotoxic. hit rate 0.49% among 400,000. AID 651635; note: nearly all actives have a fitted effect of over 40% in size
HepG2 viability: counter-screen for TGF-b inhibitors: cytotoxicity in HepG2 cells; HepG2 CAGA-GFP viability, ATP luminescence, 18 h; Potency, µM (highest dose often 46.1 µM), inactives show at the highest dose activity change, negative = cytotoxicity, most hits filed as cytotoxic; hit rate 0.76% among 410,000; AID 588856
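HepG2 CAGA-GFP cells (1000/well, DMEM with 1% FBS) received compound, then TGF-beta at 500 pg/mL final, and were incubated 18 hours at 37 degrees C. Viability was read by CellTiter-Glo luminescence. Media-only wells were set as complete cell-killing and DMSO as no toxicity.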
HT1080NT lethal: kills 2HG-producing HT-1080-NT fibrosarcoma cells. HT-1080-NT fibrosarcoma viability, CellTiter-Glo ATP luminescence, 48 h. hit rate 1.6% among 360,000. Potency, µM (top dose mostly 46.1 µM), without a hit: at the top dose activity, negative = less viability, usual class: cytotoxic;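 note: NT is the 2HG producing partner of a matched IDH1 knockdown line; 0% = DMSO-treated cells and -100% = media-only wells without cells; nearly all actives have a fitted effect of over 55% in size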
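HT-1080-NT; 750 cells/well; 5% FBS RPMI; 48 h compound, 37 degrees C; CellTiter-Glo luminescence; curve fitting and curve-class assignment.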
Active calls of the source: *; i = inactive; u = inconclusive; x = no result shown; ! = not active in a repeat. Calls come from the whole dose curve; as a rule, active = well fitted curve in the direction sought with a large enough effect; inconclusive = small, poorly fitted or top-dose-only effect, or another doubt; inactive = no such curve, though single readings can be large; an effect the other way counts as inactive or inconclusive. Potency is the fitted concentration of half-maximal effect.

SMILES | ATXN2 expr inh | TGFb SMAD3 inh | HT1080 IDH1KD tx | S2 tox | HepG2 viability | HT1080NT lethal
CCCCOc1ncnc2c1[nH]c1ccccc12 | -8% | -26% | 15µM* | i | -1% | -18%
CC(=O)N[C@H]1[C@H]([C@H](O)[C@H](O)CO)OC(C(=O)O)=C[C@@H]1N=C(N)N | 8% | x | x | i | x | x
CCOc1nc2ccccc2nc1NS(=O)(=O)c1ccc(Cl)cc1 | -11% | -20% | 0% | i | -22% | 0%
Cc1cc(=O)[nH]c(N/N=C/c2ccccn2)n1 | u | u | u | i | -11% | u
CC(C)(C)c1cc(NCCCn2ccnc2)n2ncc(-c3ccc(Cl)cc3)c2n1 | u | u | 10µM* | u | 22µM* | 10µM*
CCN1c2ccccc2N(C)C1(C)c1ccccc1 (stereo unspecified) | 18µM* | 8.9µM* | u | i | -102% | u
CC1CC=CC2C1C(=O)N(Cc1ccccc1)C2c1ccc(F)c(Br)c1 (stereo unspecified) | x | u | x | x | -83% | x
O=C(NCCc1nnc2n1CCN(Cc1ccc(F)cc1)CC2)c1ccco1 | x | x | x | i | x | x
CC/C(=C/c1ccccc1)c1cc(Oc2ccccc2)cc2oc3ccccc3c12 | x | 0% | x | x | 35% | x
CC(Oc1ccccc1)C(=O)Nc1ccc(C(N)=O)cc1 (stereo unspecified) | 9% | -1% | -14% | i | 1% | -16%
Brc1cc(Br)c[n+](CCc2ccccc2)c1 | x | 2% | x | x | 6% | x
O=S(=O)(c1ccc(OCC(O)CNC23CC4CC(CC(C4)C2)C3)c(Cl)c1)N1CCOCC1 (stereo unspecified) | u | u | 13µM* | u | 13µM* | 21µM*
CCOc1ccc(-c2ccc(SC)nn2)cc1 | u | 17% | 23µM* | i | 13µM* | 16µM*
O=C(NNC(=O)c1cc2cc3ccccc3nc2s1)c1cccc(Cl)c1 | -8% | 3% | -20% | i | 7% | -20%
O=c1c2ccccc2cnn1-c1nc2ccccc2[nH]1 | 0.56µM* | -22% | 3.7µM* | i | 2µM* | 3.7µM*
CCOC(=O)Cc1c(C)nc2cc(-c3ccc(C(C)(C)C)cc3)[nH]n2c1=O | 33% | 15% | 1.3µM* | i | 1% | u
Cc1cccc(NNC(=O)C(=O)NNc2cccc(C)c2)c1 | x | -11% | 5.2µM* | i | -22% | u
CCN1CCN(CCCNC(=O)Cn2c(-c3cccs3)cc3ccccc32)CC1 | -8% | -3% | x | u | -2% | x
COc1ccc(CNC(=O)c2cnn(-c3nccc(-c4ccco4)n3)c2C)cc1OC | x | x | x | i | x | x
COc1cccc(-c2ccc(O)c(CNCc3cccc(OC)c3OC)c2)n1 | x | x | x | i | x | x
Cc1cc(Oc2ccc(C#N)cc2)nc(NCc2ccccc2)n1 | -24% | -24% | u | i | 8.9µM* | -2%
COc1ccc(N2CC(C(=O)N/N=C/c3ccc(C)cc3)CC2=O)cc1 (stereo unspecified) | u | -25% | 2.3µM* | u | 3% | 3.3µM*
N/C(=C\C(=O)c1cc(Cl)ccc1O)C(Cl)(Cl)Cl | 20µM* | 10µM* | 13µM* | u | -89% | 8.2µM*
CCOc1ccc(N(C)S(=O)(=O)c2cc(-c3cc(C)no3)ccc2C(C)C)cc1 | -11% | u | -6% | i | -11% | 5%
O=C(CNCC1CCCCC1)Nc1ccc(OC(F)(F)F)cc1 | -10% | 16µM* | -1% | i | -89% | -8%
SMILES | ATXN2 expr inh | TGFb SMAD3 inh | HT1080 IDH1KD tx | S2 tox | HepG2 viability | HT1080NT lethal
Cc1ccccc1-c1nc(CS(=O)(=O)CC(=O)NCc2cccc(Cl)c2)c(C)o1 | -39% | u | x | i | -50% | x
CN1c2ccccc2C(C)(C)[C@]12C=Cc1cc(O)ccc1O2 | -14% | 18µM* | 18µM* | u | -38% | u
CC(C)CCNC1=CC(=O)CC(c2ccccc2)C1 (stereo unspecified) | -20% | -1% | u | u | 4% | u
COc1ccc(NC(=O)c2cc(S(=O)(=O)N3CCCC3)oc2C)cc1 | x | 1% | 1% | i | 2% | -13%
CCOC(=O)N1CCN(c2c(F)cc3[nH]c(=S)[nH]c3c2Br)CC1 | -16% | -1% | u | i | -16% | 16µM*
O=c1[nH]c(=O)n(-c2ccc(F)cc2)c2c1C(C(F)(F)F)(C(F)(F)F)N=C(c1ccc(F)cc1)N2 | u | u | 18µM* | u | -47% | 15µM*
Cc1[nH]c2ccc(F)cc2c(=O)c1SC(F)(F)C(F)C(F)(F)F (stereo unspecified) | -11% | -29% | u | u | 1% | -28%
c1ccc(CNc2nc(N3CCN(Cc4ccccc4)CC3)nc3ccccc23)cc1 | u | u | 21µM* | i | 28µM* | u
CCOC(=O)/C(C#N)=C/c1cc2ccccc2nc1Cl | 3% | 6% | u | i | -20% | -8%
CC(=NNC(=O)c1ccncc1)c1ccc2ccccc2c1O | u | 116% | 5.8µM* | i | -31% | u
Cc1ccc(Cn2ccsc2=NC(=O)COC(=O)c2ccc(NC(=O)CC#N)cc2)cc1 | -4% | u | -8% | i | -21% | -8%
CC(=O)Nc1sc(NC(=O)c2ccc(Cl)cc2)nc1-c1cccs1 | -33% | 3% | 3% | u | 0% | 3%
C(=NN=C1c2ccccc2-c2ccccc21)c1c[nH]c2ccccc12 | 0% | u | u | 19µM* | 7% | -10%
CC1CCC(C(C)C)C(OCC(O)CN2CCN(Cc3ccccc3)CC2)C1 (stereo unspecified) | -16% | -3% | u | i | -22% | 23µM*
O=C(CS)Nc1ccccc1 | 19% | x | x | i | x | x
COc1ccc(CNC[C@@H](CCCCN(C)Cc2ccc(OC)cc2)N2C[C@H](c3ccccc3)N(CCc3ccc(Cl)c(Cl)c3)C(=O)C2=O)cc1 | -12% | u | 23µM* | x | -103% | 18µM*
Cc1ccccc1CS(=O)(=O)c1ncc(Cl)c(C(=O)Nc2nnc(C(C)C)s2)n1 | x | u | x | x | -88% | x
CCCCC[C@H]1CN(Cc2ccccc2)C(=O)[C@@H]1CC(=O)NCc1ccc(OC)cc1 | -15% | 10µM* | 8% | i | -3% | 3%

Screening data as filed in PubChem.
